The subject of test [1] is XIP peptide (Xip251-270) binding. Nature of the test: XIP fragment 251-270 binding compounds – biochemical, small-molecule microarray, fluorescence 635/667 nm, 0.1 µg/mL protein, primary screen (AID 1182). The note with it: fluorescent protein binding, 635 nm, higher = more signal, called active from +8 up or from −8 down.
In test [2] the test system is XIP peptide (Xip251-270). Nature of the test: compounds binding XIP fragment 251-270 – biochemical, small-molecule microarray, fluorescence 635/667 nm, 0.5 µg/mL protein, primary screen (AID 1183). The note with it: fluorescence 635 nm, higher = more signal.
Test [3] can be described thus: blood-stage malaria parasite viability loss – strain 3D7, DAPI fluorescence, 100 nL, primary screen (AID 1184).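 Note: parasites grown inside human red blood cells in medium with human serum.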 The note with it: P. falciparum 3D7 growth, 3 d, higher = more signal.
For test [4], the target named is Homeobox protein Hox-A13 (Mus musculus) (UniProt Q62424). Nature of the test: disruptors of Hoxa13 oligonucleotide interaction – biochemical, fluorescence polarization, labeled oligonucleotide, primary screen (AID 1185). The note with it: Hoxa13:DNA binding, 15 min, higher = more signal, called active from +8 up or from −8 down.
Chain of Homeobox protein Hox-A13 (Mus musculus) (Q62424 whole entry, looked up): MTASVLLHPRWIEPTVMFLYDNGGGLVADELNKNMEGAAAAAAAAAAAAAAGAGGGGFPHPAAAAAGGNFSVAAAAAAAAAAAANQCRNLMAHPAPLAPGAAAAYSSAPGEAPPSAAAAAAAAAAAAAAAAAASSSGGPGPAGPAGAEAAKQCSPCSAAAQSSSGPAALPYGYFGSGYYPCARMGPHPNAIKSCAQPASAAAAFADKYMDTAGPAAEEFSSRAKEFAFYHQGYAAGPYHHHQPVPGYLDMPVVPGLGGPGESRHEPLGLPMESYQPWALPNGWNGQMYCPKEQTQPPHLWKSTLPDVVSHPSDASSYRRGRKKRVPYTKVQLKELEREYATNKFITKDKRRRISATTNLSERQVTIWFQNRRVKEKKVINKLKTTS

Structures are written as SMILES. Calls of active or inactive are those of the source.

For the compound `CCOC(=O)NN=C1C[C@@H](O)[C@@H](O)[C@@H]2[C@@H]3C(=O)N([C@@H](C)c4ccccc4)C(=O)[C@@H]3CC[C@@H]12`, the composite z-score is -0.235 (inactive) in test [1] and 0.519 in test [2]. Moreover, the values for the z-score in test [3] and in test [4] were 0.156 and -1.84 (inactive), respectively.

Turning to `COC(=O)CC=C[C@@H](C)[C@@H](C=NO[C@@H](C)c1cn([C@H](CO)Cc2ccccc2)nn1)NS(=O)(=O)c1ccc(C)cc1`, the composite z-score in test [1] was -0.294 (inactive); in test [2], 0.464. In addition, the z-score in test [3] is 0.281; in test [4], -4.93 (inactive).

For the compound `C=CC1=C[C@H](O)[C@@H]2O[C@@H]2C12OCCCO2`, the composite z-score in test [1] is -0.49 (inactive); in test [2] it was 0.343. Moreover, the results for the z-score in test [3] and in test [4] were -0.706 and -1.87 (inactive), respectively.

Consider `CCOC(=O)CCN1C(=O)[C@H]2[C@H]3[C@H](O)[C@H](O)CC(=NOCC(C)C)[C@H]3CC[C@H]2C1=O`, for which the composite z-score in test [1] was 0.289 (inactive); in test [2], 0.158. Besides, the figures for the z-score in test [3] and in test [4] were 1.2 and 0.737 (inactive), respectively.

Take `CCCCC#C[C@@H]1C=C[C@H](OC(C)=O)[C@@H](COC(C)=O)O1`: the results for the composite z-score in test [1] and in test [2] were 1.45 (inactive) and 0.641, respectively. Besides, the z-score in test [3] was 0.247; in test [4], -4.35 (inactive).

As to `COC(=O)[C@@H]1CC[C@H](C)[C@@H](c2ccc(C)cc2)N1C(=O)c1ccc(C=NO[C@@H](C)c2cn([C@H](CO)Cc3ccccc3)nn2)cc1`, the results for the composite z-score in test [1] and in test [2] were -0.0658 (inactive) and 0.739, respectively. The z-score is -0.309 in test [3] and -5.13 (inactive) in test [4].

On to `COc1ccc(COC(=O)NN=C2C[C@@H](O)[C@@H](O)[C@@H]3[C@@H]4C(=O)N(C5CCCCC5)C(=O)[C@@H]4CC[C@H]23)cc1`, for which the composite z-score was -0.252 (inactive) in test [1] and -1.02 in test [2]. In addition, the z-score in test [3] is -0.336; in test [4], -5.48 (inactive).

On to `CC(=O)OC[C@H]1O[C@H](CCON=C2[C@H]3CCn4c(=O)n(-c5ccccc5)c(=O)n4[C@H]3[C@H](O)[C@@H]3O[C@H]23)C=C[C@@H]1OC(C)=O`, for which the composite z-score in test [1] was 0.149 (inactive); in test [2] it was -0.325. Further, the z-score in test [3] was -0.374; in test [4] it was -1.83 (inactive).

Regarding `C=CC[C@@H]1C=C[C@H](ON=C(C)CCC(=O)OC[C@H]2O[C@H](c3ccccc3)C=C[C@@H]2Oc2ccc(OC)cc2)[C@@H](CO)O1`, the results for the composite z-score in test [1] and in test [2] were 0.0195 (inactive) and 0.595, respectively. Besides, the values for the z-score in test [3] and in test [4] were 0.298 and -5.41 (inactive), respectively.

As to `O=C(NN=C1C[C@@H](O)[C@@H](O)[C@@H]2[C@@H]3C(=O)N(C[C@@H]4CCCO4)C(=O)[C@@H]3CC[C@@H]12)OCc1ccccc1`, the composite z-score in test [1] was 1.77 (inactive); in test [2], 0.126. Further, the figures for the z-score in test [3] and in test [4] were 0.263 and 0.756 (inactive), respectively.

As for `C[C@H]1COC(=O)[C@@H]2CCCN2C(=O)[C@@H](C)COC(=O)[C@H](Cc2ccccc2)NC1=O`, the composite z-score was -0.102 (inactive) in test [1] and 0.435 in test [2]. Besides, the z-score is -0.735 in test [3] and 0.163 (inactive) in test [4].

Regarding `COC(=O)[C@H](C)NC(=O)CCC1CC(OC(=O)NCc2ccc3c(c2)OCO3)CC2(CCCC(COC(=O)NCc3cccc(C(F)(F)F)c3)O2)O1` (stereo not given in full), the composite z-score is 0.2 (inactive) in test [1] and 0.717 in test [2]. Moreover, the z-score in test [3] was -2.06; in test [4] it was -5.57 (inactive).

As to `COC(=O)CC=C[C@@H](C)[C@@H](C=NOCC[C@@H]1C=C[C@H](OC(C)=O)[C@@H](COC(C)=O)O1)NS(=O)(=O)c1ccc(C)cc1`, the composite z-score was 0.412 (inactive) in test [1] and 0.303 in test [2]. Also, the figures for the z-score in test [3] and in test [4] were 0.0783 and -5.32 (inactive), respectively.

Take `CCN1C(=O)[C@H]2[C@H]3[C@H](O)[C@H](O)CC(=O)[C@H]3CC[C@H]2C1=O`: the composite z-score is 0.809 (inactive) in test [1] and 0.453 in test [2]. In addition, the z-score is 1.05 in test [3] and 0.0412 (inactive) in test [4].

With `CC(CCN1CCCc2nc(C)c(C)cc21)=NOC(C)CN1CCCCc2nc(C)c(C)cc21` (stereo not given), the composite z-score in test [1] is -0.053 (inactive); in test [2], 0.725. Besides, the values for the z-score in test [3] and in test [4] were -0.153 and -6.78 (inactive), respectively.

`CCOC(=O)[C@H](CC(C)C)NC(=O)CCC1CC(OC(=O)NCc2ccc3c(c2)OCO3)CC2(CCCC(COC(=O)NCC3CCCCC3)O2)O1` (stereo not given in full): the composite z-score in test [1] is 0.269 (inactive); in test [2], 0.0826. In addition, the z-score in test [3] is -1.77; in test [4], -6.18 (inactive).

As for `CCOC(=O)[C@H](CC(C)C)NC(=O)CCC1CC(OC(=O)NCc2cccc3ccccc23)CC2(CCCC(COC(=O)NCCC(C)C)O2)O1` (stereo not given in full), the composite z-score in test [1] is -0.299 (inactive); in test [2], 0.434. Further, the z-score is -0.267 in test [3] and -6.1 (inactive) in test [4].

With `CCc1cc2c(nc1CC)CCN(CCC(C)=NO[C@H](C)c1cn([C@@H]3COC[C@H]3O)nn1)C2`, the composite z-score in test [1] was -0.171 (inactive); in test [2], -0.0063. Further, the z-score was 0.653 in test [3] and -1.7 (inactive) in test [4].

For `CCOC(=O)[C@H](Cc1ccccc1)NC(=O)CCC1CC(OC(=O)NCc2cccc3ccccc23)CC2(CCCC(COC(=O)NCc3ccccc3)O2)O1` (stereo not given in full), the composite z-score in test [1] was 0.278 (inactive); in test [2], 0.355. Besides, the figures for the z-score in test [3] and in test [4] were -1.41 and -1.5 (inactive), respectively.

Take `C[C@H]1Cc2c(COc3ccccc3)nc3c(c2CO1)CN(CCOc1ccccc1)CC3`: the composite z-score in test [1] was -0.279 (inactive); in test [2] it was 0.692. For the same compound, the z-score in test [3] was 0.668; in test [4], -5.49 (inactive).

For the origin of these results see PubChem BioAssay.
